CHX counter: Cycloheximide Counterscreen for Small Molecule Inhibitors of Shiga Toxin. cell reporter, cycloheximide protein synthesis inhibition counterscreen. max response, %. 300,000 compounds, 12% hits. AID 2314, 2010; in the data active = max response mostly above about 13%, no sharp cut-off; inactive = mostly below about 14%; note: read at 38.3 µM for the half of the compounds with a filed dose; 0% is about no effect
RE007 growth inh: qHTS Assay for Inhibitors of the HIV-1 protein Vpr; S. pombe RE007 Vpr strain, BacTiter-Glo ATP luminescence, 24 h; Potency, µM (titrated, usually from 92.2 µM), for the others: at the highest dose activity change, negative = less growth, actives largely listed as inhibitors; 360,000 compounds, 0.21% hits; AID 651644, 2012; active = well fitted falling curve with a large enough effect; inconclusive = small, poorly fitted or top-dose-only effect; inactive = no such curve, though single readings can be large or run the other way; note: potency is the fitted concentration of half-maximal effect; % is set by controls: 0 for no effect and ±100 for the full control effect; nearly all actives have a fitted effect of over 50% in size
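Fission yeast RE007 carrying one integrated HIV-1 vpr copy, seeded at OD 0.01 in PMG+AL medium with 23 nL pinned compound. Grown 24 h at 30 degrees; viability read by BacTiter-Glo luminescence after 5 min.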
LmPK inhibitor: qHTS Assay for Inhibitors of Leishmania Mexicana Pyruvate Kinase (LmPK) | purified LmPK, Kinase-Glo ATP luminescence, 1 h | Potency, µM (titrated, usually from 57.5 µM), without a hit: at the highest dose activity change, negative = inhibition, usual class: inhibitors | 290,000 compounds, 0.37% hits | AID 1721, 2009; note: potency is the fitted concentration of half-maximal effect; % is set by controls: 0 for no effect and ±100 for the full control effect
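Purified LmPK (0.1 nM) with 0.5 mM PEP and 0.1 mM ADP in imidazole buffer pH 7.2 with MgCl2/KCl, 1 h at room temperature. ATP formed was read by luciferase luminescence and normalized to no-enzyme and uninhibited controls.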
Giardia FBPA inh: qHTS Assay for Inhibitors of Fructose-1,6-bisphosphate Aldolase from Giardia Lamblia. A8B2U2. purified Giardia FBPA. Potency, µM (top dose mostly 59.6 µM), without a hit: top-dose activity, negative = inhibition, usual class: inhibitors. 290,000 compounds, 0.71% hits; note: potency is the fitted concentration of half-maximal effect; % is set by controls: 0 for no effect and ±100 for the full control effect; nearly all actives have a fitted effect of over 55% in size
Target sequence (A8B2U2 whole entry, looked up): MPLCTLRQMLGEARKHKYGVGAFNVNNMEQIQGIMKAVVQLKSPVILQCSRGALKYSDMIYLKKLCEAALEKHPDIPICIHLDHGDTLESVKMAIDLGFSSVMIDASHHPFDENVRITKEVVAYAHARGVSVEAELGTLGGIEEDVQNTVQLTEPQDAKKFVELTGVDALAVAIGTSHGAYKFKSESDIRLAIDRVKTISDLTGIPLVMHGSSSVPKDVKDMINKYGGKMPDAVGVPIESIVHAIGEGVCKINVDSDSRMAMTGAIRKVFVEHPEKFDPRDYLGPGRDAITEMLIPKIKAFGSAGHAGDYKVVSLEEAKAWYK
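40 nM FBPA preincubated 10 min at RT with compound (up to 57.5 uM final), then substrate plus GAPDH/TPI/NAD/arsenate coupling and diaphorase/resazurin added. Fluorescence read after 20 min at RT, 525/598 nm.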
Shiga inhibitor: A qHTS for Small Molecule Inhibitors of Shiga Toxin; AID 2315, 2010; inhibition, % at 38.7 µM; 290,000 compounds, 9.2% hits; Vero cells, Shiga toxin protein synthesis inhibition reporter; in the data active = inhibition mostly above about 28%, no sharp cut-off; inactive = mostly below about 43%; note: 0% is about no effect
TbPYK inhibitor: qHTS of Trypanosoma Brucei Inhibitors. pyruvate kinase (Trypanosoma brucei), Q57TT1. AID 624173, 2012. Potency, µM (highest dose often 76.8 µM), for inactives: at the highest dose activity, negative = inhibition, hits mostly inhibitors. TbPYK enzyme, Kinase-Glo Plus ATP luminescence, 45 min. 410,000 compounds, 0.12% hits; note: potency is the fitted concentration of half-maximal effect; % is set by controls: 0 for no effect and ±100 for the full control effect; nearly all actives have a fitted effect of over 50% in size
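Activity of T. brucei pyruvate kinase was followed by Kinase-Glo Plus luminescence after the enzyme reacted 45 min at room temperature with 130 uM ADP (final) and substrate. Test compounds were added before ADP at multiple concentrations.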
LmPK inh confirm: Confirmation Assay for Inhibitors of Leishmania Mexicana Pyruvate Kinase (LmPK); shares compounds with LmPK inhibitor; purified LmPK, Kinase-Glo ATP luminescence, 1 h; Potency, µM (titrated, usually from 57.5 µM), without a hit: at the highest dose activity change, negative = inhibition, actives largely listed as inhibitors; 150 compounds, 40% hits; AID 2559, 2010;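 active = compounds giving a full or partial concentration-response curve, as inhibitors or activators; inconclusive = weak, top-dose-only or unclear curve responses; inactive = no response at any tested dose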
Active calls of the source: *; ? = inconclusive; · = no result shown. Only a selection was taken, and hits are over-represented in it overall. Unless noted, calls come from the whole dose curve; as a rule, active = well fitted curve in the direction sought with a large enough effect; inconclusive = small, poorly fitted or top-dose-only effect, or another doubt; inactive = no such curve, though single readings can be large; an effect the other way counts as inactive or inconclusive.

SMILES	CHX counter	RE007 growth inh	LmPK inhibitor	Giardia FBPA inh	Shiga inhibitor	TbPYK inhibitor	LmPK inh confirm
CC1=C(C(=O)Nc2ccccc2)C(c2ccccn2)n2nc(SCc3ccccc3)nc2N1 (stereo not given)	·	·	·	·	·	1%	·
C/C(=N\NC(=O)c1ccc(N/N=C(\C)c2ccncc2)cc1)c1ccncc1	8	-8%	-3%	-7%	-13	-6%	·
CCOc1ccccc1CN1CCc2nc(N3CCN(c4ccccc4F)CC3)ncc2C1	·	·	·	·	·	1%	·
C=CCOC(/C=C/c1ccccc1)C[Si](C)(C)C (stereo not given)	13	·	·	0%	-1	·	·
O=C(Nc1nc2ccccc2[nH]1)c1ccccc1F	-9	6.3µM*	3.2µM*	-11%	-23	?	6.5µM*
COc1ccc(C)cc1NC(=O)Cn1cc(S(=O)(=O)N2CCC(C)CC2)c2ccccc2c1=O	·	·	·	·	·	2%	·
CC(=O)CC/C=C(\C)CC/C=C(/C)CC/C=C(\C)CCC=C(C)C	·	·	·	·	·	1%	·
COc1ccc(C(=O)Nc2cccc(OC)c2)cc1	58*	?	?	-16%	91*	?	?
O=C(NC(=O)c1ccccc1)Nc1ccccn1	27	·	4.5µM*	·	-2	·	13µM*
Cc1ccc(Cn2nnc3c(=O)[nH]c(C4CCCN(C(=O)Nc5ccc(F)cc5F)C4)nc32)cc1 (stereo not given)	-4	7%	9%	-3%	-12	0%	7%
CCOc1ccc(N2C(=O)CN=C2Nc2ccccc2Cl)cc1	-6	-15%	3%	·	-14	-4%	2%
O=C(CSc1cccc[n+]1[O-])Nc1cc(S(=O)(=O)N2CCOCC2)ccc1Cl	-2	-8%	-3%	1%	13	-5%	·
Cc1ccc(S(=O)(=O)/N=C2/C=C(Sc3ncn[nH]3)C(=O)c3ccccc32)c(C)c1	19*	·	7.9µM*	1.6µM*	16	·	?
Cc1occc1C(=O)N/N=C/c1ccc2c(c1)OCO2	26*	?	4.5µM*	-7%	67*	?	16µM*
Cc1ccc(S(=O)(=O)N2CCN(Cc3ccccc3C(F)(F)F)CC2)cc1	2	15%	-8%	?	-3	-11%	4%
Nc1ccc2nc(-c3ccccc3)sc2c1	9	?	8.9µM*	-11%	25	?	16µM*
CCOc1ccccc1C(=O)Nc1cc2c(cc1N1CCCCC1)n(C)c(=O)n2C	·	·	·	·	·	1%	·
O=C(Nc1ccc(N2CCOCC2)cc1)c1cn2ccccc2n1	47*	-25%	2.8µM*	9%	56*	?	16µM*
CCOc1ccc(CCNC(=O)CCc2c(C)nc3cc(-c4ccccc4OC)nn3c2C)cc1	·	·	·	·	·	-3%	·
CC(=O)Oc1ccc(-c2nc(-c3cccnc3)no2)cc1	39*	-23%	5µM*	1%	41*	0%	5.8µM*
CCC(=O)c1ccc2c(c1)N(CCCN1CCN(CCO)CC1)c1ccccc1S2	·	·	·	·	·	2%	·
CCN(CC)S(=O)(=O)c1ccc(C(=O)Nc2nc3c(Cl)cc(Cl)cc3s2)cc1	·	·	·	·	·	-4%	·
COc1ccc(NCC(O)COc2ccc(C(C)(C)C)cc2)cc1 (stereo not given)	-3	-23%	4%	-6%	25	0%	·
COc1cc2oc3ccccc3c(=O)c2cc1OC	14	-19%	-8%	-13%	18	51%	·
Cc1ccnc(NC(=O)c2cc3ccccc3oc2=O)c1	27*	-3%	7.9µM*	2%	122*	-10%	?
SMILES	CHX counter	RE007 growth inh	LmPK inhibitor	Giardia FBPA inh	Shiga inhibitor	TbPYK inhibitor	LmPK inh confirm
CC(C)(C)NC(=O)C(c1ccncc1)N(C(=O)Cn1nnc(-c2ccc(F)cc2)n1)c1ccccc1 (stereo not given)	-3	5%	8.9µM*	-27%	-11	0%	-6%
O=C1c2ccccc2-c2nnc(-c3ccccc3)cc21	19*	?	2.8µM*	-10%	72*	?	7.3µM*
COc1ccc(-n2c(SCC(=O)Nc3cc(C)cc(C)c3)nc3c(oc4ccccc43)c2=O)cc1	·	·	·	·	·	1%	·
COC(=O)c1ccc(Nc2nc(C)cc(C)n2)cc1	6	1%	-5%	4%	15	-3%	-5%
CCOC(=O)C1CCN(c2nc3cc(OC)ccc3cc2C#N)CC1	4	-10%	-3%	-29%	20	6%	·
Cc1nc(N/N=C/c2ccccn2)sc1C	7	16µM*	10µM*	-22%	0	?	18µM*
Cc1ccc(C)c(OC2=NS(=O)(=O)c3ccccc32)c1	2	-9%	10µM*	3%	-4	-19%	?
CCN1/C(=C/c2ccc3cccc(C)c3[n+]2CC)Sc2ccccc21	-2	?	-14%	7%	10	-5%	-12%
Oc1ccc(C23CC4CC(CC(C4)C2)C3)cc1O	4	?	0.28µM*	-6%	4	?	-13%
COc1ccc(/C(O)=C2/C(=O)C(=O)N(Cc3cccnc3)C2c2ccco2)cc1OC (stereo not given)	12	4%	0%	9%	8	0%	4%
CC(C)[C@H](N)c1nnc(SCc2ccc(Cl)cc2)o1	-4	1%	-1%	-4%	-12	0%	-2%
Cc1cc(/C=N/O)c(C)n1-c1ccc(Br)cc1	6	?	0%	-12%	-3	-4%	·
CCOc1ccc(/C=N/NC(=O)COc2ccccc2-c2ccccc2)cc1	1	11%	4%	0%	-25	2%	1%
COc1ccc(C(=O)NCc2csc(-c3cccs3)n2)cc1	1	-17%	5%	-1%	13	-1%	·
CN(Cc1cccc(-n2cccn2)c1)Cc1cn(C)nc1-c1ccccc1F	-2	-10%	-5%	0%	14	0%	-7%
